# High-throughput results deposited in PubChem by National Center for Advancing Translational Sciences (NCATS).
# TDP1 cell noCPT – qHTS for Inhibitors of human tyrosyl-DNA phosphodiesterase 1 (TDP1): qHTS in cells in absence of CPT; Potency, µM (highest dose often 46.2 µM), without a hit: top-dose activity change, negative = growth inhibition, most hits filed as inhibitors; 420,000 tested, 15% active; AID 686978, 2013; DT40 Tdp1-/- hTDP1 cells, no CPT, ATP luminescence, 48 h; also: potency is read from the fitted curve at half-maximal effect; % is scaled to controls: 0 for no effect and ±100 for the full control effect; nearly all actives have a fitted effect of over 55% in size
#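 Seeded 400 DT40-hTDP1 cells/well (vehicle DMSO, no 20 nM CPT); pinned compounds; ≥48 hr at 37 °C; CellTiter-Glo luminescence as viability measure.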
# TGFb inhibitor – inhibitors of TGF-b signaling | Potency, µM (doses to about 46.1 µM), inactives show at the top dose activity, negative = inhibition, usual class: inhibitors | HepG2 CAGA-GFP TGF-b/SMAD3 reporter, GFP fluorescence, 18 h; TGF-beta stimulated, 500 pg/mL final | 410,000 tested, 1.2% active | AID 588855; also: potency is read from the fitted curve at half-maximal effect; % is scaled to controls: 0 for no effect and ±100 for the full control effect; nearly all actives have a fitted effect of over 65% in size
#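 Inhibition of TGF-beta-driven CAGA-GFP reporter expression in HEPG2 cells is measured by cellular GFP fluorescence after 18 h stimulation with 500 pg/mL recombinant TGF-beta in 1% FBS medium at 37 degrees C.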
# S-ASM inh – human S-ASM enzyme inhibition; P17405; placental ASM, HMU-PC fluorogenic substrate, 60 min; Potency, µM (series often up to 57.5 µM), inactives show at the highest dose activity change, negative = inhibition, actives largely listed as inhibitors; 340,000 tested, 0.006% active; also: potency is read from the fitted curve at half-maximal effect
# Target sequence (P17405 47-631 limits assumed): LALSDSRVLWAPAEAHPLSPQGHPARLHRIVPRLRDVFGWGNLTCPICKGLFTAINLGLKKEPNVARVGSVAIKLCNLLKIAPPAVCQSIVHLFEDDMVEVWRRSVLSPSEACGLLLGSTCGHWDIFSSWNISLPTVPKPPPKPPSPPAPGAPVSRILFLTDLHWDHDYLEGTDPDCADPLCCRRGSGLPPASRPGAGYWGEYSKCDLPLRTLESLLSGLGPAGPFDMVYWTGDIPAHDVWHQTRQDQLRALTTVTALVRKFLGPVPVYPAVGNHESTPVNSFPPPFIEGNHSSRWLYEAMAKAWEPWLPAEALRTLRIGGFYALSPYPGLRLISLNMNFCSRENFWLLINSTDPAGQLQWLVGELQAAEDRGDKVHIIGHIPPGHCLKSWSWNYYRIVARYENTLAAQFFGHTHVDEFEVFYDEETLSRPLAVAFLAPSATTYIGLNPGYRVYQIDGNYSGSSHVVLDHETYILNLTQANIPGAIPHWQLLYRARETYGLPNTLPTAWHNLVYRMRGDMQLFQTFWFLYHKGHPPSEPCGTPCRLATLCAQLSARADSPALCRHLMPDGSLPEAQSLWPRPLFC
#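 qHTS format. ASM enzyme prepared from human placenta hydrolyses the fluorogenic substrate HMU-PC0 (9 uM final) over 60 min at 37 °C after a 10 min compound preincubation.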
# HepG2 tox – HepG2 cytotoxicity, counter-screen for TGF-b inhibitors. 410,000 tested, 0.76% active. AID 588856. Potency, µM (doses to about 46.1 µM), inactives show at the top dose activity change, negative = cytotoxicity, most hits filed as cytotoxic. HepG2 CAGA-GFP viability, ATP luminescence, 18 h; also: potency is read from the fitted curve at half-maximal effect
#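 CellTiter-Glo luminescence gave cytotoxicity after 18 hours at 37 degrees C. The cells were HepG2 CAGA-GFP in 1% FBS DMEM, stimulated with 500 pg/mL TGF-beta after compound addition. %Activity was normalised to no-cell wells (complete cell-killing) and DMSO (no toxicity), and curves were fitted and classified.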
# IL-1B inflam inh – blocks inflammasome-driven IL-1 beta release | THP-1 LPS/ATP IL-1B secretion, AlphaLISA, 16 h; active compounds read low | activity change, % at 57.5 µM | 360,000 tested, 4.7% active | AID 743279; in the data active = activity change below about -50%; inconclusive = mostly about -30% to -49%; also: % is scaled to controls: 0 for no effect and ±100 for the full control effect
#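 Secreted IL-1B measured by AlphaLISA bead assay after 16 h compound exposure of THP-1 cells; compounds (final up to 57.5 uM) added 1 h before LPS (250 ng/mL) and ATP (1.25 mM) stimulation; lower signal means less secretion.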
# TDP1 cell CPT – DT40-hTDP1 cell growth loss with CPT; chicken DT40 Tdp1-/-;hTDP1 cells + 20 nM CPT, ATP luminescence, 48 h; Potency, µM (series often up to 46.2 µM), for inactives: top-dose activity change, negative = growth inhibition, usual class: inhibitors; 420,000 tested, 12% active; also: potency is read from the fitted curve at half-maximal effect; % is scaled to controls: 0 for no effect and ±100 for the full control effect; nearly all actives have a fitted effect of over 55% in size
#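 Chicken DT40 Tdp1-/- cells complemented with human TDP1, 400 cells/well, exposed to compounds plus 20 nM camptothecin for at least 48 h at 37 C; viability read as ATP content by CellTiter-Glo luminescence.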
# The depositor's hits bear a star; i = inactive; ? = inconclusive; / = not tested or not shown; [ ] = another dose, or the depositor's remark. Rows were chosen to be rich in hits. Some 19% of all compounds tested hit in one or more screens of this group. Unless noted, calls follow the shape of the dose curve; as a rule, active = well fitted curve in the direction sought with a large enough effect; inconclusive = small, poorly fitted or top-dose-only effect, or another doubt; inactive = no such curve, though single readings can be large; an effect the other way counts as inactive or inconclusive.
SMILES,TDP1 cell noCPT,TGFb inhibitor,S-ASM inh,HepG2 tox,IL-1B inflam inh,TDP1 cell CPT
O=C(Nc1ccccn1)c1cc2ccccc2o1,?,0%,2%,7.9µM*,-97*,10µM*
CC(C)Oc1cccc(C(=O)C2CCCN(C(=O)CCc3cnn(C)c3)C2)c1 (stereo unspecified),?,-6%,-3%,-48%,14,16µM*
CC1CC(N(C(=O)c2ccco2)c2ccccc2)c2ccccc2N1 (stereo unspecified),15µM*,-9%,-2%,-45%,0,?
CCOC(=O)c1ccccc1NC(=O)/C=C/c1cc(OC)c(OC)c(OC)c1,6.5µM*,16%,87%,-16%,-7,-20%
CC12CCC(=O)C=C1CCC1C2CCC2(C)C(C(=O)CO)CC(O)C12 (stereo unspecified),1%,20%,1%,1%,-8,5%
CCOC(=O)CNC(=O)CSc1nc(-c2ccc(C)cc2)ns1,-20%,-7%,0%,-17%,-152*,-6%
COc1cc(-c2c(-c3ccc4c(c3)OCO4)noc2-c2ccsc2)ccc1F,?,1%,3%,-21%,-17,?
Cc1ccnc(NC(c2ccccc2F)c2ccc3cccnc3c2O)c1 (stereo unspecified),/,?,/,-30%,/,/
CN(C)c1ccc(/C=N\NC(=O)c2ccc(Cn3cc(Cl)cn3)cc2)cc1,16µM*,-21%,22%,-4%,6,?
CSCCC1NC(=O)C(C(C)=NNC(N)=O)=C1O (stereo unspecified),16µM*,0%,0%,5%,0,?
CCCCOc1ncnc2c1[nH]c1ccc(OC)cc12,?,20%,27%,3%,23,?
COc1ccc(Cl)cc1NC(=O)CN(C)C(=O)c1cccc(-n2cnnn2)c1,0%,9%,5%,-4%,-11,-20%
CC1CCCC(C)N1CCCNC(=O)c1cc2c(s1)-c1ccccc1OC2 (stereo unspecified),?,?,i,14µM*,-9,?
O=C(NCCC1CCCCN1S(=O)(=O)c1ccc(F)cc1)C(=O)NCCN1CCOCC1 (stereo unspecified),4%,18%,1%,0%,-4,1%
CC(C)(CO)NCc1ccc(Br)cc1,?,7%,-2%,-22%,-4,21µM*
COc1ccccc1Cn1c(=O)c2ccccc2n2c(SCc3csc(C)n3)nnc12,?,-25%,1%,1%,-55*,?
COc1cccc(Nc2c(Nc3cccc(OC)c3)c(=O)c2=O)c1,4%,0%,15%,3%,14,4%
CCC1=C(c2ccc(C)cc2)S(=O)(=O)N=C1N1CCC(C(=O)NCc2ccc(C)cc2)CC1,?,?,/,-35%,/,?
COc1ccc(-c2noc(CCC(=O)Nc3cccc(C)c3C)n2)cc1OC,?,-21%,/,-40%,/,?
Cc1ccc(S(=O)(=O)Nc2cccc3c2O[C@@H](CN(C)C(=O)Nc2ccc4c(c2)OCO4)[C@H](C)CN([C@@H](C)CO)C3=O)cc1,?,-15%,-4%,-7%,-1,?
COc1ccccc1C(=O)COC(=O)C1CCN(S(=O)(=O)c2ccc(C)c(C)c2)CC1,?,-13%,-3%,-14%,27,8%
Brc1ccc2c(c1)CNc1c(ncnc1N1CCOCC1)O2,?,-1%,1%,-4%,-12,16µM*
COc1ccccc1CC(=O)N1CCN(S(=O)(=O)c2ccccc2F)CC1,1%,-14%,1%,-17%,1,-7%
O=C(c1ccc(CS(=O)c2cccc(Cl)c2)o1)N1CCN(C2CCCCC2)CC1 (stereo unspecified),-2%,11%,8%,-7%,-5,-28%
CCn1c(=O)cc(OCC(=O)NC2CC2)c2ccccc21,30%,9%,5%,3%,-16,2%
SMILES,TDP1 cell noCPT,TGFb inhibitor,S-ASM inh,HepG2 tox,IL-1B inflam inh,TDP1 cell CPT
CCOc1ccc(/C=C/C(O)=C2/C(=O)NC3(C)CC2c2ccccc2O3)cc1OC (stereo unspecified),3.7µM*,-31%,178%,-26%,-20,5.2µM*
C=CC[C@@H](CC(=O)N(CCO)Cc1ccccc1)C(=O)N[C@H](COC(=O)[C@@H](CC=C)Cc1ccc(F)cc1)C(C)(C)C,13µM*,?,-5%,-9%,-83*,21µM*
CCCCOc1ccc(C2(C)NC(=O)N(C)C2=O)cc1 (stereo unspecified),?,-12%,3%,-14%,3,-14%
O=C(c1cccc(N2CCCC2=O)c1)N1CCN(c2cccc(Cl)c2)CC1,3.3µM*,?,4%,-33%,4,?
CC1=NN(Cc2ccccc2)C(=O)/C1=C\c1ccc(N(C)C)cc1,?,-3%,-14%,-24%,19,13µM*
COc1ccc(-c2cnc3ccccc3n2)cc1NC(=O)CNC(=O)c1ccccc1,?,-1%,/,-26%,21,?
COc1ccc(C(=O)N/C(=C\c2cn(C)c3ccccc23)C(=O)N2CCN(C)CC2)cc1OC,?,-1%,0%,-6%,0,?
COc1ccc(NC(=O)CSc2ccc(F)cc2)cc1S(=O)(=O)N1CCCCC1,-85%,?,1%,16%,-5,21µM*
Cc1c(Cl)c([N+](=O)[O-])nn1Cc1ccc(C(=O)Nc2ccc(Cl)cn2)o1,?,-3%,-6%,0%,-11,-48%
COc1ccccc1NC(=O)c1cc(S(=O)(=O)N2CCN(c3ccccc3Cl)CC2)ccc1F,-70%,1%,/,3%,/,?
Cc1ccc(C)c(S(=O)(=O)c2cn(C)c3cc(N4CCCCC4C)c(F)cc3c2=O)c1 (stereo unspecified),21µM*,1%,/,5%,/,21µM*
Cc1ccc(-n2nc(CO)c(C(=O)NCCO)n2)cc1,-12%,-5%,/,-8%,/,4%
Cc1ccc(NS(=O)(=O)c2ccc3[nH]c4c(c3c2)CCCCCC4)cc1C,16µM*,?,/,-116%,/,?
CCC(=O)N1CCc2cc(Br)cc(S(=O)(=O)N3CCCCCC3)c21,?,-4%,-4%,-8%,24,?
